Results: PubChem BioAssay (Tox21)
Where “and” joins values, the source holds several entries; their conditions need not be identical. Equal values may be shown once. Results filed as inconclusive are left out. Calls of active or inactive are those of the source. Unless noted, the call rests on the fitted dose curve; in most records, active means well fitted curve in the direction sought with a large enough effect in the repeat runs; inconclusive means weak or mixed curves; inactive means no such curve, though single readings can be large; an effect the other way counts as inactive or inconclusive.

Assays:
[1] = qHTS assay to test for compound auto fluorescence at 535 nm (green) in HEK293 cells (AID 720680)
[2] = qHTS assay to test for compound auto fluorescence at 460 nm (blue) in HEK293 cell free culture (AID 720681)
How it was run: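 Compounds were added to cell-free DMEM with 10% FBS and fluorescence read directly. The blue channel used 405 nm excitation and 460 nm emission, with triamterene as the reference fluorophore.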

[3] = qHTS assay to test for compound auto fluorescence at 535 nm (green) in HEK293 cell free culture (AID 720682)
How it was run: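 Compounds were pin-transferred into cell-free DMEM with 10% FBS, and green fluorescence was read at excitation 485 nm and emission 535 nm. Intensities were expressed as fluorescein-equivalent values.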

[4] = qHTS assay to test for compound auto fluorescence at 590 nm (red) in HEK293 cell free culture (AID 720683)
How it was run: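 Cell-free wells of DMEM with 10% FBS received compound, and intrinsic fluorescence was read at excitation/emission 540/590 nm. Values expressed as equivalence to Rose Bengal sodium.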

[5] = qHTS assay to test for compound auto fluorescence at 590 nm (red) in HepG2 cell free culture (AID 720684)
How it was run: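 Rose Bengal sodium served as the reference for red signal. Test compounds were dispensed into serum-containing MEM (10% FBS) without cells, and plates were read at 540/590 nm.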

[6] = qHTS assay to test for compound auto fluorescence at 460 nm (blue) in HepG2 cell free culture (AID 720685)
How it was run: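 Cell-free plates of MEM plus 10% FBS received 23 nL compound or DMSO vehicle; blue-channel (405/460 nm) intensity scored against triamterene as reference fluorophore.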

[7] = qHTS assay to test for compound auto fluorescence at 535 nm (green) in HepG2 cell free culture (AID 720686)
[8] = qHTS assay to test for compound auto fluorescence at 460 nm (blue) in HepG2 cells (AID 720687)
How it was run: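 HepG2 cells in MEM with 10% FBS, attached overnight at 37 C, were exposed to compound or DMSO for 1 hr at 37 C, 5% CO2. Blue fluorescence was read at 405/460 nm, with triamterene as reference fluorophore.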

[9] = biological target: Glucocorticoid receptor (Homo sapiens) (UniProt P04150); assay: qHTS assay to identify small molecule agonists of the glucocorticoid receptor (GR) signaling pathway (AID 720691; active means well fitted activation curve with a large enough effect in the signal ratio in the repeat runs, not every such curve was filed as active; the % refers to the signal ratio)
Sequence of Glucocorticoid receptor (Homo sapiens) (P04150 whole entry, looked up): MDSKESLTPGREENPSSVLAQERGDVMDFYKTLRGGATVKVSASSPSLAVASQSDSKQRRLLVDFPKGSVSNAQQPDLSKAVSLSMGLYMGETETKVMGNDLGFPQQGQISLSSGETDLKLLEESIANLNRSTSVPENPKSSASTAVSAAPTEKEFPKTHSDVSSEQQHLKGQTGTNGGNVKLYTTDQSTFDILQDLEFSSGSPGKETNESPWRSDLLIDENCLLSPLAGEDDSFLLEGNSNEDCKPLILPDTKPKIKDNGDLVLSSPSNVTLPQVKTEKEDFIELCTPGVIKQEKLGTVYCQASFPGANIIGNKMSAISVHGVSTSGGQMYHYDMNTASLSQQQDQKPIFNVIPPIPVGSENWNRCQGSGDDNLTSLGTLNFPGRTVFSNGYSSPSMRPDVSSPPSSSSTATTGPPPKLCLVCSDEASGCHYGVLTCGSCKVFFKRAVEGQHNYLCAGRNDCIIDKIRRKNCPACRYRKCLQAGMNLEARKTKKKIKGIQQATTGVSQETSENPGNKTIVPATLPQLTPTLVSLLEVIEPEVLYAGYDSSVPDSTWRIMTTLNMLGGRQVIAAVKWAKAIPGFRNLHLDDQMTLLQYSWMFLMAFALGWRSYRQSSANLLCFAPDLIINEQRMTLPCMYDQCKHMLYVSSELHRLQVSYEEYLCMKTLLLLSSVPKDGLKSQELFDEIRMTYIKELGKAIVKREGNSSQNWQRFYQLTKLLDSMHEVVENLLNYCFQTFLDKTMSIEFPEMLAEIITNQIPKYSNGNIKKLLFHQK
How it was run: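 Measures GR pathway activation through a GRE-beta-lactamase reporter stably integrated in HeLa cells, with 18 h compound treatment at 37 C and fluorescence detection using a FRET substrate.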

[10] = biological target: Glucocorticoid receptor (Homo sapiens) (UniProt P04150); assay: qHTS assay to identify small molecule antagonists of the glucocorticoid receptor (GR) signaling pathway (AID 720692; active means well fitted inhibition curve with a large enough effect in the signal ratio in the repeat runs, not every such curve was filed as active; the % refers to the signal ratio)
How it was run: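 Tox21 10K library screened in concentration-response for blockade of dexamethasone (5 nM final)-induced GRE-bla reporter activity in HeLa cells; 18 h treatment, fluorescence read.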

[11] = qHTS assay to identify small molecule antagonists of the glucocorticoid receptor (GR) signaling pathway - cell viability counter screen (AID 720693); further: nearly all actives have a fitted effect of over 55% in size
[12] = qHTS assay for identifying genotoxic compounds that show differential cytotoxicity against isogenic chicken DT40 cell lines with known DNA damage response pathways - wild type cell line (AID 743012); further: nearly all actives have a fitted effect of over 60% in size
How it was run: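 Endpoint: CellTiter-Glo luminescence, 30 min RT. Cells: wild type DT40, 300/well. Exposure: compounds in DMSO, 40 h, 37 C/5% CO2, after ~0.5 h pre-incubation.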

[13] = qHTS assay for identifying genotoxic compounds that show differential cytotoxicity against isogenic chicken DT40 cell lines with known DNA damage response pathways - Rev3 mutant cell line (AID 743014); further: nearly all actives have a fitted effect of over 55% in size
[14] = qHTS assay for identifying genotoxic compounds that show differential cytotoxicity against isogenic chicken DT40 cell lines with known DNA damage response pathways - Rad54/Ku70 mutant cell line (AID 743015); further: nearly all actives have a fitted effect of over 60% in size
[15] = qHTS assay to identify small molecule antagonists of the androgen receptor (AR) signaling pathway - cell viability counter screen (AID 743033; further: nearly all actives have a fitted effect of over 45% in size)
[16] = biological target: Androgen receptor (Homo sapiens) (UniProt P10275); assay: qHTS assay to identify small molecule antagonists of the androgen receptor (AR) signaling pathway (AID 743035; active means well fitted inhibition curve with a large enough effect in the signal ratio in the repeat runs, not every such curve was filed as active; the % refers to the signal ratio)
Sequence of Androgen receptor (Homo sapiens) (P10275 whole entry, looked up): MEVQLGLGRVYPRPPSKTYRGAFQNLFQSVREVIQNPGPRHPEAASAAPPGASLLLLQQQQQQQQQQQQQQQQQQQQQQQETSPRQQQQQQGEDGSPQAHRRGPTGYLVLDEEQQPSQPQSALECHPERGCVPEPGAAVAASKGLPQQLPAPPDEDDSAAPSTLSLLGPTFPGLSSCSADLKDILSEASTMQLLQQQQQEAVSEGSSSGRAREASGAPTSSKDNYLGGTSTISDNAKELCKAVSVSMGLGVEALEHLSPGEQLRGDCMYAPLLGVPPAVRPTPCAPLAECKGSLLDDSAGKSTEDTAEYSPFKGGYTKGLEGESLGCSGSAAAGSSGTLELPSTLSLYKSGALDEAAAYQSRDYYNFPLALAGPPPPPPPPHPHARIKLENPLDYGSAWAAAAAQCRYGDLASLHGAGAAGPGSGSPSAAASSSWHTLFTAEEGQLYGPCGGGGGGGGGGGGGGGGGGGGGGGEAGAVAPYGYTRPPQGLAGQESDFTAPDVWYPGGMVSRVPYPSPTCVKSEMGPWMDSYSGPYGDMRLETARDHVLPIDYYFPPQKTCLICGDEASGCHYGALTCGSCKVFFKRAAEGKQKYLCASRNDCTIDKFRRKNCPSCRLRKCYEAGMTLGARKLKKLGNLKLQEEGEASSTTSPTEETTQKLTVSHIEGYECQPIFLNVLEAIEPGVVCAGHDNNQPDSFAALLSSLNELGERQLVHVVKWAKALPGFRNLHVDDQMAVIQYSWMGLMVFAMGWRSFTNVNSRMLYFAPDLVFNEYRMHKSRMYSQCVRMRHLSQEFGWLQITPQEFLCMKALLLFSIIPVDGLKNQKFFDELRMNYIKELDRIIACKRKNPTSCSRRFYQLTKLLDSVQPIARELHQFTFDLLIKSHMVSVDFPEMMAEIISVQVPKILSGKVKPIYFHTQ
How it was run: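 R1881 agonist challenge of a HEK293 UAS-beta-lactamase AR reporter line in the presence of compound (16 h, 37C); signal taken as FRET fluorescence after 2 h with LiveBLAzer B/G substrate at room temperature.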

[17] = biological target: Androgen receptor (Homo sapiens) (UniProt P10275); assay: qHTS assay to identify small molecule agonists of the androgen receptor (AR) signaling pathway (AID 743036; active means well fitted activation curve with a large enough effect in the signal ratio in the repeat runs, with a control signal flat, not every such curve was filed as active; the % refers to the signal ratio)
How it was run: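 Activation was read as beta-lactamase FRET signal from LiveBLAzer B/G substrate, added for 2 h at room temperature. Before that, GeneBLAzer AR-UAS-bla GripTite (HEK293) cells had 16 h compound exposure at 37C.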

[18] = biological target: Androgen receptor (Homo sapiens) (UniProt P10275); assay: qHTS assay to identify small molecule agonists of the androgen receptor (AR) signaling pathway using the MDA cell line (AID 743040; further: nearly all actives have a fitted effect of over 20% in size); settings: MDA-kb2 AR-luc cells, MMTV luciferase, 16 h, hits give high values
How it was run: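 Luciferase read-out, ONE-Glo, 30 min RT. Cells: MDA-kb2 AR-luc, MMTV promoter with AR and GR response elements. Compound exposure 16 h, 37C, 0% CO2, after 5 h pre-incubation. qHTS agonist mode.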

[19] = qHTS assay to identify small molecule antagonists of the androgen receptor (AR) signaling pathway using the MDA cell line - cell viability counter screen (AID 743041; further: nearly all actives have a fitted effect of over 45% in size)
How it was run: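 Cytotoxicity counter screen: MDA-kb2 AR-luc cells, compound + R1881, 16 h, 37C, 0% CO2; CellTiter-Fluor added at 15.5 h, fluorescence read after 30 min.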

[20] = biological target: Androgen receptor (Homo sapiens) (UniProt P10275); assay: qHTS assay to identify small molecule antagonists of the androgen receptor (AR) signaling pathway using the MDA cell line (AID 743042; further: nearly all actives have a fitted effect of over 55% in size)
How it was run: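 MDA-kb2 breast carcinoma cells carrying MMTV-luciferase (AR/GR responsive) were co-treated with compounds and the agonist R1881 for 16 h at 37C. Inhibition read as ONE-Glo luminescence; CellTiter-Fluor fluorescence measured in parallel for cytotoxicity.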
On the % scale 0 is the no-effect control and ±100 the full control effect.

Cc1ccccc1Cl
inactive: outcome [1] | Potency [2] | outcome [3] | outcome [4] | outcome [5] | Potency [6] | outcome [7] | Potency [8] | outcome [9] | Potency [10] | Potency [11] | Potency [12] | Potency [13] | Potency [14] | Potency [15] | Potency [16] | Potency [17] | activity change ([18]; at 70.3 µM (top of the series)) -0.0268% | activity change ([18]; at 95 µM (top of the series)) -0.806% | Potency [19] | Potency [20]

C=C(C)CC(C)(C)C
inactive: outcome [1] | Potency [2] | outcome [3] | outcome [4] | outcome [5] | Potency [6] | Potency [8] | outcome [9] | Potency [10] | Potency [11] | Potency [13] | Potency [14] | Potency [15] | Potency [19]

CCCCCCCC(=O)O
inactive: outcome [1] | Potency [2] | outcome [3] | outcome [4] | outcome [5] | Potency [6] | outcome [7] | Potency [8] | outcome [9] | Potency [11] | Potency [12] | Potency [13] | Potency [14] | Potency [15] | Potency [19]

CC1(C)[C@@H](O[C@H]2O[C@H](C(=O)O)[C@@H](O)[C@H](O)[C@H]2O[C@@H]2O[C@H](C(=O)O)[C@@H](O)[C@H](O)[C@H]2O)CC[C@]2(C)[C@H]3C(=O)C=C4[C@@H]5C[C@@](C)(C(=O)O)CC[C@]5(C)CC[C@@]4(C)[C@]3(C)CC[C@@H]12
inactive: outcome [1] | Potency [2] | outcome [3] | outcome [4] | outcome [5] | Potency [6] | outcome [7] | Potency [8] | Potency [11] | Potency [13] | Potency [14] | Potency [15] | Potency [19]

CC(=O)c1nccs1
inactive: outcome [1] | Potency [2] | outcome [3] | outcome [4] | outcome [5] | Potency [6] | Potency [8] | outcome [9] | Potency [10] | Potency [11] | Potency [12] | Potency [13] | Potency [14] | Potency [15] | Potency [19]

Cc1cc(C)c(O)c(C)c1
inactive: outcome [1] | Potency [2] | outcome [3] | outcome [4] | outcome [5] | Potency [6] | Potency [8] | outcome [9] | Potency [10] | Potency [11] | Potency [13] | Potency [14] | Potency [15] | Potency [19]

CC1=CC(=O)CC(C)(C)C1
inactive: outcome [1] | Potency [2] | outcome [3] | outcome [4] | outcome [5] | Potency [6] | outcome [7] | Potency [8] | outcome [9] | Potency [11] | Potency [13] | Potency [14] | Potency [15] | Potency [19]

C[n+]1ccn(CCO)c1
inactive: outcome [1] | Potency [2] | outcome [3] | outcome [4] | outcome [5] | Potency [6] | outcome [7] | Potency [8] | outcome [9] | Potency [10] | Potency [11] | Potency [13] | Potency [14] | Potency [15] | Potency [19]

Cc1cccc(C)c1[N+](=O)[O-]
inactive: outcome [1] | Potency [2] | outcome [3] | outcome [4] | outcome [5] | Potency [6] | outcome [7] | Potency [8] | outcome [9] | Potency [11] | Potency [12] | Potency [13] | Potency [14] | Potency [15] | Potency [19]

CCCCC(CC)COC(=O)c1ccc(C(=O)OCC(CC)CCCC)cc1 (centres undefined)
inactive: outcome [1] | Potency [2] | outcome [3] | outcome [4] | outcome [5] | Potency [6] | outcome [7] | Potency [8] | Potency [11] | Potency [12] | Potency [13] | Potency [14] | Potency [15] | Potency [16] | Potency [17] | activity change ([18]; at 70.3 µM (top of the series)) 2.15% and 1.01% | Potency [19] | Potency [20]

NCCNCCNCCN
inactive: outcome [1] | Potency [2] | outcome [3] | outcome [4] | outcome [5] | Potency [6] | outcome [7] | Potency [8] | outcome [9] | Potency [11] | Potency [13] | Potency [14] | Potency [15] | Potency [19]

CC(=O)OCCC(C)C
inactive: outcome [1] | Potency [2] | outcome [3] | outcome [4] | outcome [5] | Potency [6] | outcome [7] | Potency [8] | outcome [9] | Potency [10] | Potency [11] | Potency [12] | Potency [13] | Potency [14] | Potency [15] | Potency [19]

NC(N)=S
inactive: outcome [1] | Potency [2] | outcome [3] | outcome [4] | outcome [5] | Potency [6] | Potency [8] | outcome [9] | Potency [10] | Potency [11] | Potency [12] | Potency [13] | Potency [14] | Potency [15] | Potency [19]

COC(=O)OC
inactive: outcome [1] | Potency [2] | outcome [3] | outcome [4] | outcome [5] | Potency [6] | outcome [7] | Potency [8] | outcome [9] | Potency [11] | Potency [12] | Potency [13] | Potency [14] | Potency [15] | Potency [19]

O=C(O)C1=NN(c2ccc(S(=O)(=O)O)cc2)C(=O)C1
inactive: outcome [1] | Potency [2] | outcome [3] | outcome [4] | outcome [5] | Potency [6] | outcome [7] | Potency [8] | outcome [9] | Potency [10] | Potency [11] | Potency [12] | Potency [13] | Potency [14] | Potency [15] | Potency [19]

CCOC(=O)CC(=O)OCC
inactive: outcome [1] | Potency [2] | outcome [3] | outcome [4] | outcome [5] | Potency [6] | outcome [7] | Potency [8] | outcome [9] | Potency [10] | Potency [11] | Potency [13] | Potency [14] | Potency [15] | Potency [19]

Cc1ccc(C)c(S(=O)(=O)O)c1
inactive: outcome [1] | Potency [2] | outcome [3] | outcome [4] | outcome [5] | Potency [6] | outcome [7] | Potency [8] | Potency [11] | Potency [12] | Potency [13] | Potency [14] | Potency [15] | Potency [19]
